Reference: ChEMBL document CHEMBL4513160, “CO-ADD screening of MMV (CH) - Small Polar Library”
Screen size: about 18,000 compounds; fewer than 10 showed an effect of 50% or more. A selection follows.

Each compound was assayed on Pseudomonas aeruginosa (assay: Antibacterial activity against Pseudomonas aeruginosa PAO397 [PAO1 d(mexAB-oprM) d(mexCD-oprJ) d(mexEF-oprN) d(mexJKL) d(mexXY) d(opmH)] (CO-ADD:GN_211); MIC in CAMBH media using NBS plates, by OD(600)). Conditions: Concentration 300 ug.mL-1, ASSAY_TEST Inhibition of Bacterial Growth, detection method Absorption (OD600), MEDIA CAMHB, plate type 384well, CORNING #3640, time 18 hr.
Assay type: functional

Row | Structure (SMILES) | Inhibition [%]
1 | CNC(=O)c1ccc(C)c(NC(=O)c2ccco2)c1 | -0.03
2 | NCCCc1cn[nH]c1 | 12.47
3 | CCNc1ncc(C(=O)N[C@@H]2CC[C@@H](N)C2)cn1 | 21.83
4 | CCn1cnnc1CNC(=O)c1cccc(N(C)C)c1 | -1.56
5 | CC(C)C(=O)NCc1ccnc(-n2cccn2)c1 | 10.08
6 | O=C(c1ccc(C2CCCNC2)cc1)N1CCSCC1 (stereo not given) | -23.58
7 | CN(C)C1(CNC(=O)c2cn[nH]c2)CCOCC1 | -13.75
8 | CC1(C)Cc2cccc(OCCN)c2O1 | -35.66
9 | c1ccc(C/N=C2/CCCCCN2)nc1 | 23.32
10 | Nc1ccc(CN2CCN(CC(F)(F)F)CC2)cn1 | -9.81
11 | CC(C)CC(NCCS(C)(=O)=O)c1ccccn1 (stereo not given) | 6.01
12 | CCC[C@H]1CN(C(=O)c2csc(NC)n2)C[C@@H]1N | 2.64
13 | c1cnc2cc(-c3nc(C4CCOC4)no3)nn2c1 (stereo not given) | 18.33
14 | CN1CCN(C(N)=O)C(c2ccccc2)C1 (stereo not given) | 4.12
15 | CC(C)(C)c1noc(CN2CCSCC2)n1 | -15.23
16 | COc1ccc(CC(C)=O)cn1 | 4.82
17 | NC(=O)CN1CCC(NC(=O)c2cc(Br)c[nH]2)CC1 | 14.11
18 | COCCn1ccnc1CN1CCN(C)C(CO)C1 (stereo not given) | -3.82
19 | CN(C)CCOC1CCNCC1 | 12.65
20 | COc1cccc(CN(C)CCN(C)C)c1OC | 12.2
21 | CC(C)(C)C(=O)Nc1ccc(N2CCNC(=O)C2)cc1 | 7.8
22 | CC(C)NC(=O)CNC(=O)c1cc2cc(F)ccc2[nH]1 | -6.73

Row | Structure (SMILES) | Inhibition [%]
23 | CN1CCOC(C(=O)Nc2ncc(Cl)s2)C1 (stereo not given) | -8.17
24 | NCC(O)CN1CCc2ccccc2C1 (stereo not given) | -6.8
25 | CC(C)(C(=O)N1CC[S+]([O-])C(C)(C)C1)c1ccccc1 (stereo not given) | 12.17
26 | O=C(NCc1nnc2n1CCC2)Nc1cn[nH]c1 | 21.21
27 | N#Cc1ncc(Cl)cc1Cl | 28.39
28 | CN1CCC(CN(C)S(=O)(=O)c2ccccc2)CC1 | -25.1
29 | O=C(c1cccc(-n2cccn2)n1)N1CCCC1 | 17.03
30 | CC(C)CC(=O)NCc1ccnc(N2CCCC2)c1 | -20.17
31 | COc1ccc(CNc2ccncc2F)cc1C#N | -8.23
32 | CCNC(=O)COC(=O)c1cc(O)nc2ccccc12 | -1.47
33 | CCC(C(=O)Nc1ccccc1)N1CCS(=O)(=O)CC1 (stereo not given) | 18.51
34 | Cc1ccc(C(=O)NCCNC(=O)c2ccco2)cc1 | -53.65
35 | NCc1cc2c([nH]c1=O)CCCC2 | 4.51
36 | O=C(c1ccc(Br)cn1)N1CCN(CCO)CC1 | 18.45
37 | Cn1cccc1CNCCNC(=O)c1ccn[nH]1 | -19.28
38 | CC(CC(=O)N1CC[C@H](O)C1)c1cccc(F)c1 (stereo not given in full) | -15.14
39 | COC(=O)CNc1ccc2ccn(C)c(=O)c2c1 | 13.73
40 | Cn1nc(C(=O)NCc2cc(Cl)ccn2)ccc1=O | -9.69
41 | CC(C)N(CCOc1ccccc1C#N)CC(N)=O | -27.27
42 | CC1(C)CN(CC(O)C(F)(F)F)CCO1 (stereo not given) | 7.85
43 | O=C(c1ccsc1)N1CCCN(c2cccnn2)CC1 | 0.34
44 | CC(CN)N(C)C(=O)c1ccccc1Br (stereo not given) | 12.75

Row | Structure (SMILES) | Inhibition [%]
45 | COCC(=O)Nc1cccc(CN2CCCC2)c1 | -2.77
46 | Cc1cc(=O)n(C)cc1NC(=O)CCc1ccccn1 | 1.98
47 | COc1cc(CCCN)cc(OC)c1O | 4.59
48 | O=C(NC(C1CCNCC1)[C@H]1C[C@H](O)C1)C1(CO)CC1 (stereo not given in full) | 10.73
49 | O=C(CCc1ccc2[nH]ccc2c1)N1CCOCC1 | -29.4
50 | CC(=O)NC1CCN(Cc2ccc(F)c(F)c2)CC1 | -27.6
51 | CCc1ccc(CN2Cc3cnn(CCO)c3C2)nc1 | 18.58
52 | CC(C)n1nccc1NC(=O)CN(C)Cc1ccco1 | 9.78
53 | OCc1cc(CNc2ncccn2)ccc1F | 6.43
54 | CC(=O)N1CCN(c2ccc(CN)cc2)CC1 | -1.93
55 | NC1CC(c2cc(NCC[C@H]3CCCN3)ncn2)C1 (stereo not given in full) | 15.98
56 | Cc1ccccc1OCCN1CCC(C(N)=O)CC1 | 0.98
57 | CC(c1ccc(F)cc1)N(C)C(=O)CCCN (stereo not given) | -12.4
58 | COc1ccc(Cl)cc1NC(=O)N[C@@H]1CNCC[C@H]1O | -35.77
59 | COc1ccc(C(N)c2ccncc2)cc1 (stereo not given) | -28.12
60 | Cc1cc(C)n(-c2ccc(C(=O)NC(C)(C)C)cn2)n1 | 9.83
61 | CSc1ncccc1C(=O)N1CCCC(C)(C#N)C1 (stereo not given) | -17.22
62 | CC(O)CCS(C)(=O)=O (stereo not given) | 4.88
63 | CNc1nnc(SCc2csc(NC(C)=O)n2)s1 | -5.82
64 | CS(=O)(=O)NC(c1ccc(F)cc1)c1cccnc1 (stereo not given) | -27.51
65 | CC(C#N)CNC(=O)c1c(O)cc(F)cc1F (stereo not given) | 13.91
